High-throughput results: PubChem BioAssay, National Center for Advancing Translational Sciences (NCATS)
Shiga toxin inh – blocks Shiga toxin action in Vero cells; Vero cells, Shiga toxin protein synthesis inhibition reporter; inhibition, % at 38.7 µM; 290,000 tested, 9.2% active; in the data active means inhibition mostly above about 28%, no sharp cut-off; inactive means mostly below about 43%; further: 0% is about no effect
Sm TGR inh – blocks Schistosoma mansoni thioredoxin glutathione reductase | Potency, µM (top dose mostly 114 µM), for inactives: at the top dose activity change, negative = inhibition, most hits filed as inhibitors | purified TGR, DTNB reduction, TNB absorbance 405 nm | Q962Y6 | 360,000 tested, 3% active; further: potency means the concentration at half of the fitted maximal effect; on the % scale 0 is the no-effect control and ±100 the full control effect; nearly all actives have a fitted effect of over 60% in size
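Kinetic colorimetric format: TGR-catalysed, NADPH-driven DTNB reduction monitored via TNB absorbance. Enzyme dispensed at 20 nM; compound exposure 15 min at room temperature before reaction start.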
LmPK inh – inhibitors of Leishmania mexicana pyruvate kinase; purified LmPK, Kinase-Glo ATP luminescence, 1 h; Potency, µM (highest dose often 57.5 µM), inactives show at the highest dose activity change, negative = inhibition, actives largely listed as inhibitors; 290,000 tested, 0.37% active; AID 1721; further: potency means the concentration at half of the fitted maximal effect; on the % scale 0 is the no-effect control and ±100 the full control effect
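Pyruvate kinase activity monitored as ATP production (luciferase luminescence). Conditions: 0.1 nM enzyme, 0.5 mM PEP, 0.1 mM ADP, 1 h, RT; normalized against uninhibited and no-enzyme wells.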
Tb PYK inh – blocks Trypanosoma brucei pyruvate kinase | Q57TT1 | TbPYK enzyme, Kinase-Glo Plus ATP luminescence, 45 min | Potency, µM (series often up to 76.8 µM), for the others: top-dose activity, negative = inhibition, hits mostly inhibitors | 410,000 tested, 0.12% active; further: potency means the concentration at half of the fitted maximal effect; on the % scale 0 is the no-effect control and ±100 the full control effect; nearly all actives have a fitted effect of over 50% in size
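In this concentration-response screen, enzyme-free wells defined baseline while DMSO plates tracked drift. Each reaction combined TbPYK, substrate, compound and 130 uM ADP for 45 min at room temperature. Kinase-Glo Plus luminescence gave the signal.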
Cycloheximide cs – counter-screen hit for Shiga toxin inhibitors, cycloheximide; cell reporter, cycloheximide protein synthesis inhibition counterscreen; AID 2314; max response, %; 300,000 tested, 12% active; in the data active means max response mostly above about 13%, no sharp cut-off; inactive means mostly below about 14%; further: read at 38.3 µM for the half of the compounds with a filed dose; 0% is about no effect
Giardia FBPA inh – blocks Giardia fructose-bisphosphate aldolase activity. A8B2U2. purified Giardia FBPA. Potency, µM (highest dose often 59.6 µM), for the others: at the top dose activity, negative = inhibition, actives largely listed as inhibitors. 290,000 tested, 0.71% active; further: potency means the concentration at half of the fitted maximal effect; on the % scale 0 is the no-effect control and ±100 the full control effect; nearly all actives have a fitted effect of over 55% in size
Target sequence (A8B2U2 whole entry, looked up): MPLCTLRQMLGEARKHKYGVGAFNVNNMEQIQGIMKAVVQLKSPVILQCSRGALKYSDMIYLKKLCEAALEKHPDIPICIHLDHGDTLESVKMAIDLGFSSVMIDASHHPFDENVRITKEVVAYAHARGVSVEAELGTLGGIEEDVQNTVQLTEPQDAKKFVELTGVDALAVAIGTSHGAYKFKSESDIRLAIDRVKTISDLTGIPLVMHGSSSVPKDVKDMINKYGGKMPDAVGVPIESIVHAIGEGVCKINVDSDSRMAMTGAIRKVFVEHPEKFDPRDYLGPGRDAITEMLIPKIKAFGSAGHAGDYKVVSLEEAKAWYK
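Giardia FBPA (40 nM reagent) was preincubated 10 min at RT with compound (up to 57.5 uM final), then substrate plus GAPDH/TPI/NAD/arsenate coupling system with diaphorase/resazurin was added; resorufin fluorescence (525/598 nm) was read after 20 min.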
Starred values were filed as active, the others as inactive; ? = inconclusive; . = no result given; [ ] = another dose, or the depositor's remark. The sample as a whole holds a higher share of hits than the screen did. Unless noted, the call rests on the fitted dose curve; in most records, active means well fitted curve in the direction sought with a large enough effect; inconclusive means small, poorly fitted or top-dose-only effect, or another doubt; inactive means no such curve, though single readings can be large; an effect the other way counts as inactive or inconclusive.

SMILES	Shiga toxin inh	Sm TGR inh	LmPK inh	Tb PYK inh	Cycloheximide cs	Giardia FBPA inh
CCCOc1ccc(C(=O)Nc2ccc(N3CCN(C(C)=O)CC3)cc2)cc1	52	-5%	2%	4%	4	-7%
O=C1NCCCC1C(=O)N/N=C/c1cccc(Cl)c1 (configuration not stated)	15	9%	-1%	-2%	11	2%
COc1ccc(C(=O)N/N=C/c2cccnc2)cc1	54*	6%	-1%	-8%	29*	1%
C=C1CCN(C(Cc2ccccc2)C(=O)NC2CCN(Cc3ccccc3)CC2)S(=O)(=O)c2ccccc21 (configuration not stated)	-5	.	.	.	2	4%
O=C1C(c2ccc(F)cc2)N(CCc2ccccc2)C(=O)CN1C1CCCCCC1 (configuration not stated)	.	3%	.	1%	.	.
Cc1ccc(S(=O)(=O)N/N=C2/CC(c3ccccc3)Oc3ccccc32)cc1[N+](=O)[O-] (configuration not stated)	39*	1%	9%	1%	55*	7%
CCOc1cccc(C(=O)Nc2ccc(N3CCCC3)cc2)c1	48	-13%	5%	?	17*	-4%
CCCNC(=O)N(C)C[C@H]1Oc2ncc(C#CCc3ccccc3)cc2C(=O)N([C@H](C)CO)C[C@H]1C	.	.	.	4%	.	.
Nc1ccc2c(c1)oc1ccccc12	50*	4%	-4%	6%	27*	0%
CC(C)C[C@H]1CN(CCCC[C@@H]2CNC(=O)C(=O)N2CC2CCCCC2)C(=O)C(=O)N1CCc1ccc(O)cc1	.	.	.	0%	.	.
CCNc1ncc2nc(-c3ccc(Cl)cc3)c(=O)n(Cc3ccc(F)cc3)c2n1	.	.	.	.	.	4%
Cc1ccc2nc(N/N=C/c3ccco3)cc(C)c2c1	72*	5%	-3%	-5%	51*	-13%
Cn1nccc1C(=O)N/N=C/c1ccccc1[N+](=O)[O-]	80*	-1%	?	-7%	32*	-2%
Fc1ccc(N/N=C2/CC(c3ccccc3)Oc3ccccc32)c(F)c1 (configuration not stated)	52*	-10%	0%	0%	26*	1%
CCCCNC(=O)C[C@@H]1C[C@@]2(C(=O)OCC)CCC=C2N(CCC2=CCCCC2)C1=O	.	.	.	5%	.	.
O=C(CNC(=O)c1ccncc1)N/N=C/c1cccc([N+](=O)[O-])c1	-18	1%	-4%	-1%	3	0%
O=[N+]([O-])c1ccc(NN=Cc2ccc(O)cc2O)nc1	.	.	.	-2%	.	.
Cc1ccc2nc(SCC(=O)N/N=C/c3ccco3)cc(C)c2c1	8	?	12%	1%	1	?
Cc1ccc2onc(CNC(=O)N3CCN(c4cccc(C)c4C)CC3)c2c1	.	11%	.	3%	.	.
CCOc1ccc(NC(=O)c2cccc(N3CCCS3(=O)=O)c2)cc1	.	-1%	.	-1%	.	.
Cc1cc(Cl)c2oc(C(=O)N(C)Cc3nccn3C)c(C)c2c1	10	7%	-13%	-6%	8	-4%
Cc1occc1C(=O)Nc1cccc([N+](=O)[O-])c1C	9	-16%	3%	7%	4	0%
Cc1occc1C(=O)N/N=C/c1ccccc1[N+](=O)[O-]	64*	-11%	14µM*	-11%	62*	-13%
Cc1cc(C)n(Cc2cccc(C(=O)N/N=C/c3ccncc3)c2)n1	-13	7%	-9%	-1%	18	.
Cn1nccc1C(=O)N/N=C/c1cccnc1	59*	4%	-9%	-2%	33*	-1%
SMILES	Shiga toxin inh	Sm TGR inh	LmPK inh	Tb PYK inh	Cycloheximide cs	Giardia FBPA inh
CCOc1cccc(C(=O)Nc2cccc(C(=O)NC(C)(C)C)c2)c1	-7	1%	6%	0%	6	6%
CCOc1ccc(C(=O)Nc2ccc(N3CCCC3)cc2)cc1	33	?	-3%	-21%	19*	-12%
CCc1ccc(C2CC(=O)N(c3cccc(C(F)(F)F)c3)C3=C2C(=O)OC3)cc1 (configuration not stated)	.	1%	.	1%	.	.
CN1C(=O)c2ccccc2Sc2ccc(NC(=O)COc3ccc(F)cc3)cc21	.	-2%	.	-7%	.	.
Nc1ccc2oc3ccccc3c2c1	4	-1%	1%	-6%	14	?
Cc1ccc(CNC(=O)C2CCN(S(=O)(=O)c3c(C)noc3/C=C/c3ccccc3F)CC2)o1	.	-3%	.	2%	.	.
Cc1cc(/C=N/Nc2ccc([N+](=O)[O-])cn2)c(C)n1-c1ccc(C(=O)O)cc1	26	35µM*	3%	-16%	-1	?
CC(=O)OC[C@@H]1O[C@H](CCO/N=C(\C)CCN2CCc3nc(-c4ccccc4)c(-c4ccccc4)cc3C2)C=C[C@@H]1OC(C)=O	.	.	.	.	.	-1%[12.9 µM]
CNC(=S)N/N=C1\CC(c2ccccc2)Oc2ccccc21 (configuration not stated)	18	2%	-1%	-3%	9	-4%
Cc1ccccc1-n1c(C)cc(/C=N/Nc2ccc([N+](=O)[O-])cn2)c1C	91*	-27%	2%	0%	36*	-21%
Nc1ccc(C(=O)C(=O)c2ccccc2)cc1	.	.	.	-4%	.	.
Cc1cc(N/N=C/c2ccc([N+](=O)[O-])o2)nc2ccccc12	48*	-7%	-4%	-1%	15*	-7%
O=[N+]([O-])c1ccc(N/N=C/c2ccc(OCc3cccc4ccccc34)cc2)nc1	33	0%	0%	-1%	18*	10%
O=[N+]([O-])c1ccc(N/N=C\c2cccn2-c2ccccc2)nc1	13	4%	-4%	4%	17*	-10%
O=C(CNC(=O)c1ccncc1)N/N=C/c1ccccc1[N+](=O)[O-]	58*	0%	12%	-4%	23*	1%
Cn1c(=O)c2c(SCC(=O)NCc3ccco3)nc(-c3ccccc3)nc2n(C)c1=O	.	0%	.	6%	.	.
O=S(=O)(N/N=C1/CC(c2ccccc2)Oc2ccccc21)c1ccc(Br)cc1 (configuration not stated)	25	0%	-3%	2%	28*	6%
Cc1cc(C)n(Cc2cccc(C(=O)N/N=C/c3cccnc3)c2)n1	-4	-1%	-5%	-6%	10.0*	-1%
CCOc1ccc(NC(=O)c2cccc(OC(=S)N3CCC(C)CC3)c2)cc1	35	-4%	0%	3%	17*	2%
Cc1ccc(S(=O)(=O)NN=C2CCC(C(C)(C)C)CC2)cc1[N+](=O)[O-] (configuration not stated)	-12	1%	-2%	-8%	-3	0%
CCc1ccc(NC(=O)CSc2nc(-c3ccccc3)no2)cc1	.	11%	.	-4%	.	.
CCCCCCN(CCCCCC)C(=O)Cc1c(-c2ccc(Cl)cc2)[nH]c2ccc(Cl)cc12	.	.	.	.	.	3%
